{"source": "PubChem BioAssay (EPA / NIEHS)", "note": "Active and inactive are the calls of the source. Rule for the calls: active = hit-call score of the fitted dose curve at least 0.9, where 1 is the maximum; inactive = score below 0.9."}
{"experiment": "STM_H9_OrnithineISnorm_perc: Stemina devTOX quickPredict H9 human embryonic stem cell (hESC)-based Assay for Ornithine (ORN) Metabolite Biomarker, Normalized (AID 2283712);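 note: ornithine released into spent medium during last day measured by mass spectrometry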", "from_the_text": "STM_H9_secretome utilizes undifferentiated H9 cells to measure relative changes in two metabolites, ornithine (ORN) and cystine (CYSS) in the secretome, targeting a critical drop in the ORN/CYSS ratio as a biomarker for developmental toxicity.STM_H9_OrnithineISnorm is one of 10 components calculated in the STM_H9_secretome assay. It measures the integrated area of the endogenous ornithine normalized to the spiked-in isotopically labeled standard and to the median value of the 0.1% DMSO neutral control treatment using UPLC-HRMS technology.Data from the assay component STM_H9_OrnithineISnorm_perc was analyzed at the assay endpoint STM_H9_OrnithineISnorm_perc in the positive analysis fitting direction relative to DMSO as the negative control and baseline of activity. Using a type of binding reporter, gain or loss-of-signal activity can be used to understand relative metabolite change.\nH9 hESCs maintained in a pluripotent state were exposed to test compound for 72h with chemical replenishment with media replacement every 24h. Cell-conditioned media from the final 24-h treatment period was collected for analysis of the targeted biomarker, and cell viability of the corresponding cell layer was assessed. The chemical library was tested in blinded fashion. Each test plate included 1uM Methotrexate (MTX; Selleck Chemicals, Houston, Texas) as a positive reference, 5 nM MTX as a negative reference, 0.1% DMSO as the neutral (vehicle) control, and sample-level media blanks.H9 cell-conditioned media from the final 24-h treatment period was collected for analysis of the targeted biomarker and cell viability was measured from the corresponding cell layer. Cell viability was measured using the CellTiter-Fluor assay (Promega, Madison, Wisconsin) based on proteolytic cleavage of a substrate to fluorescent signal proportional to the number of living cells. The cell viability Relative Fluorescence Unit (RFU) was background corrected and normalized to mean RFU of the neutral control (0.1% DMSO). The collected H9-cell-conditioned media samples were processed for targeted biomarker analysis as described (Palmer et al., 2013). Briefly, spent media samples were deproteinized (40% acetonitrile) and processed for UPLC-HRMS. Data acquisition was performed using 4 separate UPLC-HRMS systems, consisting of an Agilent 1290 Infinity LC system (Agilent Technologies) interfaced with an Agilent high-resolution mass spectrometer (models G6520A, G6520B, G6530A, and G6224A). A Waters Acquity UPLC BEH Amide column (2.1mm x 50mm, 1.7lm particle size; Waters, Milford, Massachusetts) maintained at 40C was applied for separation of metabolites using a 6.5min solvent gradient with 0.1% formic acid in water and 0.1% formic acid in acetonitrile (1.0ml/min flow rate). Data were acquired using MassHunter Acquisition software (version B 04.00, Agilent Technologies). The extracted ion chromatogram (EIC) areas for ORN, CYSS, and their respective spike-in C13-standards were determined using the Agilent MassHunter Quantitative Analysis software, version B.05.00 or newer (Agilent Technologies), and data were normalized as described in Palmer et al. (2017)."}
{"smiles": "O=C1CCCO1", "outcome": "inactive"}
{"smiles": "Cc1ccc(N)cc1", "AC50": "61.2 µM (active)"}
{"smiles": "CCCCCOC(=O)c1ccccc1C(=O)OCCCCC", "outcome": "inactive"}
{"smiles": "[Cl-].[Cl-].[Hg+2]", "AC50": "1.34 µM (active)"}
{"smiles": "CCCCCCCCn1sccc1=O", "AC50": "43 µM (active)"}
{"smiles": "COc1cc(C=O)cc2c1[C@H](COC(N)=O)[C@]1(OC(C)=O)ON2C[C@H]2[C@@H]1N2C(C)=O", "AC50": "0.00101 µM (active)"}
{"smiles": "O=P(OCCCl)(OCCCl)OCCCl", "outcome": "inactive"}
{"smiles": "Nc1ccc(Oc2ccc(N)cc2)cc1", "AC50": "59.5 µM (active)"}
{"smiles": "OCCCBr", "outcome": "inactive"}
{"smiles": "Clc1ccc(C(c2ccc(Cl)cc2)C(Cl)(Cl)Cl)cc1", "outcome": "inactive"}
{"smiles": "C[N+](C)(C)CC1CO1", "note": "(stereo not given)", "AC50": "21 µM (active)"}
{"smiles": "Clc1ccc(C(c2ccc(Cl)cc2)C(Cl)Cl)cc1", "outcome": "inactive"}
{"smiles": "COC(=O)Nc1nc2ccccc2[nH]1", "outcome": "inactive"}
{"smiles": "CC(C)(C)C(O)(CCc1ccc(Cl)cc1)Cn1cncn1", "note": "(stereo not given)", "AC50": "79.1 µM (active)"}
{"smiles": "CNC(=O)Oc1cccc2c1OC(C)(C)C2", "outcome": "inactive"}
{"smiles": "CCN(CC)N=O", "outcome": "inactive"}
{"smiles": "ClC1=C(Cl)[C@]2(Cl)[C@H]3[C@H]([C@@H]4C=C[C@H]3C4)[C@@]1(Cl)C2(Cl)Cl", "outcome": "inactive"}
{"smiles": "CC(C)COC(=O)c1ccccc1C(=O)OCC(C)C", "AC50": "76.1 µM (active)"}
{"smiles": "CN(C)C(=O)Nc1ccc(Cl)cc1", "outcome": "inactive"}
{"smiles": "Cc1ccc(N)c(N)c1", "AC50": "18.9 µM (active)"}
{"smiles": "Oc1ccc2ccc3cccc4ccc1c2c34", "outcome": "inactive"}
{"smiles": "CCCCOC(=O)c1ccccc1C(=O)OCc1ccccc1", "outcome": "inactive"}
{"smiles": "CCCCCCCCCCCCCN1CC(C)OC(C)C1", "note": "(stereo not given)", "outcome": "inactive"}
{"smiles": "O=[N+]([O-])c1ccc(Oc2ccc(Cl)cc2Cl)cc1", "AC50": "68.7 µM (active)"}
{"smiles": "Brc1ccc(Oc2ccccc2)cc1", "outcome": "inactive"}
{"smiles": "Clc1ccc(Cl)c(Cl)c1", "outcome": "inactive"}
{"smiles": "CCC[CH2][Sn]([Cl])([CH2]CCC)[CH2]CCC", "AC50": "0.519 µM (active)"}
{"smiles": "CO[C@@H]1[C@H](OC(=O)NC(=O)CCl)CC[C@]2(CO2)[C@H]1[C@@]1(C)O[C@@H]1CC=C(C)C", "AC50": "0.0844 µM (active)"}
{"smiles": "Cc1cccc(N)c1N", "AC50": "76.4 µM (active)"}
{"smiles": "Cn1cc(-c2ccccc2)c(=O)c(-c2cccc(C(F)(F)F)c2)c1", "AC50": "0.0803 µM (active)"}
